Bioassay records: PubChem BioAssay, several laboratories
Bead autofluor: compound fluorescence in toxin protease inhibitor counterscreen | fluorescence intensity (no concentration beside the values) | 3.1% of 360,000 active | compound autofluorescence counterscreen, microsphere flow cytometry; hits give high values; in the data active = fluorescence intensity above about 16000; inconclusive = no clear call, values can overlap the other calls
Anthrax LF inh2: Bacillus anthracis LF protease inhibitors, primary screen, biochemical, multiplex microsphere, MLPCN library; Lethal factor (Bacillus anthracis), P15917; multiplex microsphere protease cleavage assay; inhibition, % at 10 µM; 0.12% of 360,000 active; also: plate controls were buffer without enzyme for full effect and enzyme alone for no effect
BoNT A protease: BoNT/A light chain protease inhibitors, primary screen, biochemical, flow cytometry, MLPCN library; Botulinum neurotoxin type A light chain protease (Clostridium botulinum A str. ATCC 3502); multiplex microsphere protease substrate cleavage; inhibition, % at 10 µM; 0.17% of 360,000 active; AID 588499, 2011; also: plate controls were buffer without enzyme for full effect and enzyme alone for no effect
FBA Mtb inh: Mtb FBA enzyme inhibitors, primary screen, biochemical, fluorescence, strain H37Rv. inhibition, % at 1 µM. 2.3% of 360,000 active. Fructose-bisphosphate aldolase (Mycobacterium tuberculosis (strain ATCC 25618 / H37Rv)), …. AID 588726, 2011. purified M. tuberculosis FBA, fluorescence read-out; in the data active = inhibition above about 27%;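 also: 0% = vehicle and 100% = reference inhibitor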
Target sequence (P9WQA3 whole entry, looked up): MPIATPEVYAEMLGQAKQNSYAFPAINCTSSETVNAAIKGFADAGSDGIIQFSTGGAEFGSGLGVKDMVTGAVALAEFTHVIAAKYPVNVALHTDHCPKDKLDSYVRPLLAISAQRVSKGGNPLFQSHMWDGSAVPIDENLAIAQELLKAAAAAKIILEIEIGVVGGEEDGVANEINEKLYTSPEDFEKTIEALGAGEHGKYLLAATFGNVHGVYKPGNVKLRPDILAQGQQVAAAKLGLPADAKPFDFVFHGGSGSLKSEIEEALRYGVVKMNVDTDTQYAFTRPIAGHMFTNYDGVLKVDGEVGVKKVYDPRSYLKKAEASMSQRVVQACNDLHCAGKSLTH
BoNT-F LC inh: BoNT/F light chain protease inhibitors, primary screen, biochemical, flow cytometry, MLPCN library. Botulinum neurotoxin type F light chain protease (Clostridium botulinum). Multiplex microsphere protease cleavage assay. inhibition, % at 10 µM. 0.22% of 360,000 active. AID 588497, 2011; in the data active = inhibition above about 35%, passing the limit was not always enough; inconclusive = no clear call, values can overlap the other calls; also: plate controls were buffer without enzyme for full effect and enzyme alone for no effect
GDH-TPI counter: GDH-TPI coupling enzyme inhibitors, primary screen, artefact control for M. tuberculosis FBA inhibitor project, biochemical, absorbance, full deck; AID 588335, 2011; inhibition, % at 4.8 µM; GDH-TPI coupled enzyme counterscreen, NADH absorbance; 1.2% of 360,000 active; in the data active = inhibition above about 30%;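 also: 0% = DMSO wells and 100% = wells lacking the enzyme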
Starred values were filed as active, the others as inactive. An excerpt weighted towards active compounds, which were near 6.7% of everything screened. Rule as the data show it, unless noted: active = inhibition above about 30%; inconclusive = no clear call, values can overlap the other calls; inactive = below that.

O=C1C(=O)N(CCCn2ccnc2)C(c2ccc(Cl)cc2)/C1=C(\O)c1ccc2c(c1)OCCO2 (stereo not drawn) was read as Bead autofluor 4120, Anthrax LF inh2 -4, BoNT A protease 1, FBA Mtb inh 0, BoNT-F LC inh 16 and GDH-TPI counter 11.
For CCN(CC)c1ccc(/C=N/NC(=O)c2ccc3nc[nH]c3c2)cc1 the results were FBA Mtb inh -1 and GDH-TPI counter 60*.
`CC(=O)c1ccc(N2CCN(C(=O)c3ccc(Cl)c(NC4=NC5CS(=O)(=O)CC5S4)c3)CC2)cc1` (stereo not drawn) gave Bead autofluor 5203, Anthrax LF inh2 -1, BoNT A protease 0, FBA Mtb inh 1, BoNT-F LC inh 2 and GDH-TPI counter 42*.
CC(=O)c1ccc(NC(=O)c2sc3nc(N4CCOCC4)c4c(c3c2N)CCCC4)cc1 was read as Bead autofluor 4211, Anthrax LF inh2 -1, BoNT A protease 0, FBA Mtb inh 5, BoNT-F LC inh -5 and GDH-TPI counter 11.
For S=C(Nc1ccc2nsnc2c1)N1CCCCCC1 the results were Bead autofluor 3499, Anthrax LF inh2 11, BoNT A protease 21, FBA Mtb inh 0, BoNT-F LC inh 1 and GDH-TPI counter 6.
For O=C(O)C1CCCCC1C(=O)Nc1ccc2c(c1)CCC2 (stereo not drawn) the results were Bead autofluor 2799, Anthrax LF inh2 -2, BoNT A protease 0, FBA Mtb inh 1, BoNT-F LC inh -11 and GDH-TPI counter 2.
CCOC(=O)Cn1c(=O)oc2cc(S(=O)(=O)Nc3cc(OCC)ccc3OCC)ccc21 was read as Bead autofluor 16486*, Anthrax LF inh2 -3, BoNT A protease inconclusive, FBA Mtb inh 5, BoNT-F LC inh -3 and GDH-TPI counter -6.
For CC(C)CC(NC(N)=O)C(=O)OCC(=O)Nc1ccc(OC(F)F)cc1 (stereo not drawn) the results were Bead autofluor 4196, Anthrax LF inh2 -3, BoNT A protease -1, FBA Mtb inh 4, BoNT-F LC inh 1 and GDH-TPI counter 5.
`CC(NC(=O)c1ccccc1NC(=O)CSc1nnnn1C)c1ccccc1` (stereo not drawn) gave Bead autofluor 2727, Anthrax LF inh2 -1, BoNT A protease 0, FBA Mtb inh 3, BoNT-F LC inh 2 and GDH-TPI counter 2.
`CCC1CCCCN1C/C=C/c1ccccc1[N+](=O)[O-]` (stereo not drawn) gave Bead autofluor 20733*, Anthrax LF inh2 2, BoNT A protease 7, FBA Mtb inh 2, BoNT-F LC inh 8 and GDH-TPI counter -4.
For Cc1ccc(-c2noc(C3CCCN(C(=O)c4c(F)cccc4F)C3)n2)cc1 (stereo not drawn) the results were Bead autofluor 21313*, Anthrax LF inh2 -7, BoNT A protease 2, FBA Mtb inh 2, BoNT-F LC inh 4 and GDH-TPI counter 3.
For CCOC(=O)c1c(C)[nH]c(C)c1C(=O)COC(=O)c1ccccc1O the results were Bead autofluor 2411, Anthrax LF inh2 0, BoNT A protease -1, FBA Mtb inh 0, BoNT-F LC inh -8 and GDH-TPI counter -1.
O=C(CN1CCc2ccccc2C1)N1CCN(S(=O)(=O)c2ccccc2)CC1 was read as Bead autofluor inconclusive, Anthrax LF inh2 -12, BoNT A protease 1, FBA Mtb inh 7, BoNT-F LC inh -2 and GDH-TPI counter -8.
CC/C(=N\NC(=O)c1ccccc1Cl)c1c(O)n(C2CCCCC2)c(=O)[nH]c1=O was read as Bead autofluor 5085, Anthrax LF inh2 -2, BoNT A protease -2, FBA Mtb inh -3, BoNT-F LC inh -1 and GDH-TPI counter 34*.
`O=C1C2CCCN2C(c2ccccc2)N1c1ccc(F)cc1` (stereo not drawn) gave Bead autofluor 6023, Anthrax LF inh2 8, BoNT A protease 1, FBA Mtb inh 1, BoNT-F LC inh 1 and GDH-TPI counter 0.
For COCCn1c(SCC(=O)Nc2sc(C)c(C)c2C#N)nnc1-c1ccc(OC)cc1 the results were Bead autofluor 22774*, Anthrax LF inh2 -2, BoNT A protease -1, FBA Mtb inh 1, BoNT-F LC inh 1 and GDH-TPI counter 8.
For CC(=O)Nc1ccc(S(=O)(=O)NC(C(=O)O)C(C)C)cc1 (stereo not drawn) the results were Bead autofluor 11282, Anthrax LF inh2 1, BoNT A protease 0, FBA Mtb inh -1, BoNT-F LC inh -1 and GDH-TPI counter -3.
Screening CC(NC(=O)c1ccccc1Cl)C(=O)Nc1ccc2c(c1)OCO2 (stereo not drawn) returned Bead autofluor 5882, Anthrax LF inh2 -2, BoNT A protease -2, FBA Mtb inh 1, BoNT-F LC inh -13 and GDH-TPI counter 0.
CSc1nnc(-c2ccc(O)cc2)n1C was read as Bead autofluor 21757*, Anthrax LF inh2 2, BoNT A protease 5, FBA Mtb inh -1, BoNT-F LC inh 4 and GDH-TPI counter 0.
Screening O=C(NCCN1C(=O)S/C(=C\c2ccc(OC(F)F)cc2)C1=O)C1=COCCO1 returned FBA Mtb inh 4 and GDH-TPI counter 41*.
`CCCCCCSc1cc(-c2nc3cc(C)ccn3c2NCCCC)ccc1OC` gave Bead autofluor 4500, Anthrax LF inh2 -13, BoNT A protease -1, FBA Mtb inh 12, BoNT-F LC inh -6 and GDH-TPI counter 15.
`COc1ccc(/C=c2\s/c(=C/C(=O)c3ccc(C)cc3)[nH]c2=O)c(OC)c1` gave Bead autofluor 2696, Anthrax LF inh2 -3, BoNT A protease 2, FBA Mtb inh -3, BoNT-F LC inh -11 and GDH-TPI counter 10.
Screening O=C(Nc1cccc(C(F)(F)F)c1)c1cc2c(=O)c3ccccc3oc2nc1C(F)(F)F returned Bead autofluor 23568*, Anthrax LF inh2 1, BoNT A protease inconclusive, FBA Mtb inh 1, BoNT-F LC inh -5 and GDH-TPI counter 5.
CCOC(=O)/C(C#N)=N\Nc1ccc(S(=O)(=O)Nc2nc(C)cc(C)n2)cc1 was read as Bead autofluor 1991, Anthrax LF inh2 1, BoNT A protease 0, FBA Mtb inh -1, BoNT-F LC inh -1 and GDH-TPI counter 5.
O=C(Cn1cnc2c(cnn2-c2ccc(F)cc2)c1=O)OCc1ccccc1 was read as Bead autofluor 2891, Anthrax LF inh2 1, BoNT A protease 0, FBA Mtb inh 2, BoNT-F LC inh 5 and GDH-TPI counter 8.
`CCOC(=O)C(C(=O)OCC)C(=O)c1cc(OC)c(OC)c(OC)c1` gave Bead autofluor 2957, Anthrax LF inh2 -3, BoNT A protease 0, FBA Mtb inh -6, BoNT-F LC inh 7 and GDH-TPI counter 4.
`COc1ccc2cc(C(=O)C3CCCN(C4CCOCC4)C3)ccc2c1` (stereo not drawn) gave Bead autofluor 4228, Anthrax LF inh2 -1, BoNT A protease 0, FBA Mtb inh 148*, BoNT-F LC inh 1 and GDH-TPI counter 20.
